# Measured values: publication PMC11006913
# Assays:
# Experiment in all cases: PBM; 200 nM protein, PBS
# Conditions in all cases: dsDNA, one strand shown
# [1] = target: HESX1 (Homo sapiens, UniProt Q9UBX0 95-180, R165K)
# [2] = target: ALX4 (Homo sapiens, UniProt Q9H161 200-286)
# [3] = target: PRRX1 (Homo sapiens, UniProt P54821 80-166, F113S)
# [4] = target: ALX4 (Homo sapiens, UniProt Q9H161 200-286, Q225E)
# [5] = target: HESX1 (Homo sapiens, UniProt Q9UBX0 95-180)
# [6] = target: MSX2 (Homo sapiens, UniProt P35548 130-214, R199I)
# Sequence of MSX2 (Homo sapiens, UniProt P35548 130-214, R199I) (P35548 130-214 R199I): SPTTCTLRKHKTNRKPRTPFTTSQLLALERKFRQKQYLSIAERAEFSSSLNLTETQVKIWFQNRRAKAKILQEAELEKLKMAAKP
# [7] = target: ALX1 (Homo sapiens, UniProt Q15699 118-204, L144V)
# Sequence of ALX1 (Homo sapiens, UniProt Q15699 118-204, L144V) (Q15699 118-204 L144V): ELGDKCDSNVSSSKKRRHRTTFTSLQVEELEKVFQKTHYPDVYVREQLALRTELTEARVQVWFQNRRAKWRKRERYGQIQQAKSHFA
# [8] = target: ALX1 (Homo sapiens, UniProt Q15699 118-204, L144R)
# Sequence of ALX1 (Homo sapiens, UniProt Q15699 118-204, L144R) (Q15699 118-204 L144R): as the sequence (Q15699 118-204 L144V) above, with V27R counted along it
# [9] = target: MSX2 (Homo sapiens, UniProt P35548 130-214)
# Sequence of MSX2 (Homo sapiens, UniProt P35548 130-214) (P35548 130-214): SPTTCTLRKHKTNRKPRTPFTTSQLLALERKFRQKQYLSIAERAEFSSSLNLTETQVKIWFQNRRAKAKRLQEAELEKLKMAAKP
# [10] = target: HESX1 (Homo sapiens, UniProt Q9UBX0 95-180, R109Q)
# Sequence of HESX1 (Homo sapiens, UniProt Q9UBX0 95-180, R109Q) (Q9UBX0 95-180 R109Q): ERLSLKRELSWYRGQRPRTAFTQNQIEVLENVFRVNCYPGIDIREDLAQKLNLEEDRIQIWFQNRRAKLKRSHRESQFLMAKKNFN
# [11] = target: PROP1 (Homo sapiens, UniProt O75360 56-141, R99H)
# Sequence of PROP1 (Homo sapiens, UniProt O75360 56-141, R99H) (O75360 56-141 R99H): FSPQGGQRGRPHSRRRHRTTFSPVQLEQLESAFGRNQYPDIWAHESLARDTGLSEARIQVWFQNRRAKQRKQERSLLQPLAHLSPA
# [12] = target: ALX3 (Homo sapiens, UniProt O95076 139-225, L168Q)
# Sequence of ALX3 (Homo sapiens, UniProt O95076 139-225, L168Q) (O95076 139-225 L168Q): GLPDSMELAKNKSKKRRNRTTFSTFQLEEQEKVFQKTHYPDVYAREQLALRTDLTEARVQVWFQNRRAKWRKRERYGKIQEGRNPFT
# [13] = target: HESX1 (Homo sapiens, UniProt Q9UBX0 95-180, P111T)
# Sequence of HESX1 (Homo sapiens, UniProt Q9UBX0 95-180, P111T) (Q9UBX0 95-180 P111T): as the sequence (Q9UBX0 95-180 R109Q) above, with Q15R, P17T counted along it
# [14] = target: ALX3 (Homo sapiens, UniProt O95076 139-225, L168V)
# Sequence of ALX3 (Homo sapiens, UniProt O95076 139-225, L168V) (O95076 139-225 L168V): as the sequence (O95076 139-225 L168Q) above, with Q30V counted along it
# [15] = target: MSX2 (Homo sapiens, UniProt P35548 130-214, F161Y)
# Sequence of MSX2 (Homo sapiens, UniProt P35548 130-214, F161Y) (P35548 130-214 F161Y): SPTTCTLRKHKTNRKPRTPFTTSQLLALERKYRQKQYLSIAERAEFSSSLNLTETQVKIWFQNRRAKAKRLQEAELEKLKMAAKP
# [16] = target: HESX1 (Homo sapiens, UniProt Q9UBX0 95-180, F115L)
# Sequence of HESX1 (Homo sapiens, UniProt Q9UBX0 95-180, F115L) (Q9UBX0 95-180 F115L): as the sequence (Q9UBX0 95-180 R109Q) above, with Q15R, F21L counted along it
# [17] = target: ALX1 (Homo sapiens, UniProt Q15699 118-204)
# Sequence of ALX1 (Homo sapiens, UniProt Q15699 118-204) (Q15699 118-204): as the sequence (Q15699 118-204 L144V) above, with V27L counted along it
# [18] = target: PRRX1 (Homo sapiens, UniProt P54821 80-166)
# Sequence of PRRX1 (Homo sapiens, UniProt P54821 80-166) (P54821 80-166): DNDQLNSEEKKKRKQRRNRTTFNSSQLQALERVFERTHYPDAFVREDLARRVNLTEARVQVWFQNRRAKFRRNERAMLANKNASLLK
# [19] = target: PROP1 (Homo sapiens, UniProt O75360 56-141)
# Sequence of PROP1 (Homo sapiens, UniProt O75360 56-141) (O75360 56-141): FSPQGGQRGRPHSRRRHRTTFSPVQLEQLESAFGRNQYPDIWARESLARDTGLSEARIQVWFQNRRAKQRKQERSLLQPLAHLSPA
# [20] = target: PROP1 (Homo sapiens, UniProt O75360 56-141, F88S)
# Sequence of PROP1 (Homo sapiens, UniProt O75360 56-141, F88S) (O75360 56-141 F88S): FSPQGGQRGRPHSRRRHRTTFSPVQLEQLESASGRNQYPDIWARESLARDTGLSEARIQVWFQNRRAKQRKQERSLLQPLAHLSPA
# Sequence of HESX1 (Homo sapiens, UniProt Q9UBX0 95-180, R165K) (Q9UBX0 95-180 R165K): as the sequence (Q9UBX0 95-180 R109Q) above, with Q15R, R71K counted along it
# Sequence of HESX1 (Homo sapiens, UniProt Q9UBX0 95-180) (Q9UBX0 95-180): as the sequence (Q9UBX0 95-180 R109Q) above, with Q15R counted along it
# Sequence of ALX4 (Homo sapiens, UniProt Q9H161 200-286, Q225E) (Q9H161 200-286 Q225E): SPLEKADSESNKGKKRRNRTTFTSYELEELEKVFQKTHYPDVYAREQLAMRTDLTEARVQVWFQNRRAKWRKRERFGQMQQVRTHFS
# Sequence of PRRX1 (Homo sapiens, UniProt P54821 80-166, F113S) (P54821 80-166 F113S): as the sequence (P54821 80-166) above, with F34S counted along it
# Sequence of ALX4 (Homo sapiens, UniProt Q9H161 200-286) (Q9H161 200-286): as the sequence (Q9H161 200-286 Q225E) above, with E26Q counted along it
sequence,measurement,setting,value
AATTATCG,binding signal,[1],"11.5 upbm affinity estimate (log intensity, higher = more binding, comparable within an allelic series)"
same,binding signal,[2],"13.7 upbm affinity estimate (log intensity, higher = more binding, comparable within an allelic series)"
same,binding signal,[3],"11 upbm affinity estimate (log intensity, higher = more binding, comparable within an allelic series)"
same,binding signal,[4],"12.7 upbm affinity estimate (log intensity, higher = more binding, comparable within an allelic series)"
same,binding signal,[5],"11.6 upbm affinity estimate (log intensity, higher = more binding, comparable within an allelic series)"
same,binding signal,[6],"12.3 upbm affinity estimate (log intensity, higher = more binding, comparable within an allelic series)"
same,binding signal,[7],"11.5 upbm affinity estimate (log intensity, higher = more binding, comparable within an allelic series)"
same,binding signal,[8],"11.1 upbm affinity estimate (log intensity, higher = more binding, comparable within an allelic series)"
same,binding signal,[9],"13.4 upbm affinity estimate (log intensity, higher = more binding, comparable within an allelic series)"
same,binding signal,[10],"8.48 upbm affinity estimate (log intensity, higher = more binding, comparable within an allelic series)"
same,binding signal,[11],"10.8 upbm affinity estimate (log intensity, higher = more binding, comparable within an allelic series)"
same,binding signal,[12],"10.3 upbm affinity estimate (log intensity, higher = more binding, comparable within an allelic series)"
same,binding signal,[13],"10.2 upbm affinity estimate (log intensity, higher = more binding, comparable within an allelic series)"
same,binding signal,[14],"9.82 upbm affinity estimate (log intensity, higher = more binding, comparable within an allelic series)"
same,binding signal,[15],"13 upbm affinity estimate (log intensity, higher = more binding, comparable within an allelic series)"
same,binding signal,[16],"7.49 upbm affinity estimate (log intensity, higher = more binding, comparable within an allelic series)"
same,binding signal,[17],"12 upbm affinity estimate (log intensity, higher = more binding, comparable within an allelic series)"
same,binding signal,[18],"13.2 upbm affinity estimate (log intensity, higher = more binding, comparable within an allelic series)"
AGATTGGG,binding signal,[1],"7.4 upbm affinity estimate (log intensity, higher = more binding, comparable within an allelic series)"
same,binding signal,[5],"7.61 upbm affinity estimate (log intensity, higher = more binding, comparable within an allelic series)"
same,binding signal,[10],"7.3 upbm affinity estimate (log intensity, higher = more binding, comparable within an allelic series)"
same,binding signal,[13],"7.23 upbm affinity estimate (log intensity, higher = more binding, comparable within an allelic series)"
AGCCGAGC,binding signal,[1],"6.4 upbm affinity estimate (log intensity, higher = more binding, comparable within an allelic series)"
same,binding signal,[5],"6.26 upbm affinity estimate (log intensity, higher = more binding, comparable within an allelic series)"
same,binding signal,[10],"6.48 upbm affinity estimate (log intensity, higher = more binding, comparable within an allelic series)"
same,binding signal,[13],"6.46 upbm affinity estimate (log intensity, higher = more binding, comparable within an allelic series)"
same,binding signal,[16],"6.45 upbm affinity estimate (log intensity, higher = more binding, comparable within an allelic series)"
AGTCGCGC,binding signal,[1],"6.38 upbm affinity estimate (log intensity, higher = more binding, comparable within an allelic series)"
same,binding signal,[5],"6.32 upbm affinity estimate (log intensity, higher = more binding, comparable within an allelic series)"
same,binding signal,[10],"6.51 upbm affinity estimate (log intensity, higher = more binding, comparable within an allelic series)"
same,binding signal,[13],"6.45 upbm affinity estimate (log intensity, higher = more binding, comparable within an allelic series)"
same,binding signal,[16],"6.58 upbm affinity estimate (log intensity, higher = more binding, comparable within an allelic series)"
CTTGGCGA,binding signal,[1],"6.46 upbm affinity estimate (log intensity, higher = more binding, comparable within an allelic series)"
same,binding signal,[5],"6.46 upbm affinity estimate (log intensity, higher = more binding, comparable within an allelic series)"
same,binding signal,[19],"6.63 upbm affinity estimate (log intensity, higher = more binding, comparable within an allelic series)"
same,binding signal,[10],"6.48 upbm affinity estimate (log intensity, higher = more binding, comparable within an allelic series)"
same,binding signal,[11],"6.61 upbm affinity estimate (log intensity, higher = more binding, comparable within an allelic series)"
same,binding signal,[13],"6.51 upbm affinity estimate (log intensity, higher = more binding, comparable within an allelic series)"
same,binding signal,[20],"6.64 upbm affinity estimate (log intensity, higher = more binding, comparable within an allelic series)"
same,binding signal,[16],"6.53 upbm affinity estimate (log intensity, higher = more binding, comparable within an allelic series)"
CAGTGCCG,binding signal,[1],"6.35 upbm affinity estimate (log intensity, higher = more binding, comparable within an allelic series)"
same,binding signal,[5],"6.41 upbm affinity estimate (log intensity, higher = more binding, comparable within an allelic series)"
same,binding signal,[10],"6.49 upbm affinity estimate (log intensity, higher = more binding, comparable within an allelic series)"
same,binding signal,[13],"6.42 upbm affinity estimate (log intensity, higher = more binding, comparable within an allelic series)"
same,binding signal,[16],"6.53 upbm affinity estimate (log intensity, higher = more binding, comparable within an allelic series)"
AGGTGGCC,binding signal,[1],"6.42 upbm affinity estimate (log intensity, higher = more binding, comparable within an allelic series)"
same,binding signal,[5],"6.42 upbm affinity estimate (log intensity, higher = more binding, comparable within an allelic series)"
same,binding signal,[10],"6.5 upbm affinity estimate (log intensity, higher = more binding, comparable within an allelic series)"
same,binding signal,[13],"6.47 upbm affinity estimate (log intensity, higher = more binding, comparable within an allelic series)"
same,binding signal,[16],"6.46 upbm affinity estimate (log intensity, higher = more binding, comparable within an allelic series)"
CGCCACGA,binding signal,[1],"6.55 upbm affinity estimate (log intensity, higher = more binding, comparable within an allelic series)"
same,binding signal,[5],"6.36 upbm affinity estimate (log intensity, higher = more binding, comparable within an allelic series)"
same,binding signal,[10],"6.47 upbm affinity estimate (log intensity, higher = more binding, comparable within an allelic series)"
same,binding signal,[13],"6.47 upbm affinity estimate (log intensity, higher = more binding, comparable within an allelic series)"
same,binding signal,[16],"6.57 upbm affinity estimate (log intensity, higher = more binding, comparable within an allelic series)"
CCGCTCCC,binding signal,[1],"6.47 upbm affinity estimate (log intensity, higher = more binding, comparable within an allelic series)"
same,binding signal,[5],"6.49 upbm affinity estimate (log intensity, higher = more binding, comparable within an allelic series)"
same,binding signal,[10],"6.46 upbm affinity estimate (log intensity, higher = more binding, comparable within an allelic series)"
same,binding signal,[13],"6.35 upbm affinity estimate (log intensity, higher = more binding, comparable within an allelic series)"
same,binding signal,[16],"6.43 upbm affinity estimate (log intensity, higher = more binding, comparable within an allelic series)"
CAGCTCGG,binding signal,[1],"6.3 upbm affinity estimate (log intensity, higher = more binding, comparable within an allelic series)"
same,binding signal,[5],"6.27 upbm affinity estimate (log intensity, higher = more binding, comparable within an allelic series)"
same,binding signal,[10],"6.34 upbm affinity estimate (log intensity, higher = more binding, comparable within an allelic series)"
same,binding signal,[13],"6.3 upbm affinity estimate (log intensity, higher = more binding, comparable within an allelic series)"
same,binding signal,[16],"6.51 upbm affinity estimate (log intensity, higher = more binding, comparable within an allelic series)"
CACGGCGC,binding signal,[1],"6.6 upbm affinity estimate (log intensity, higher = more binding, comparable within an allelic series)"
same,binding signal,[5],"6.29 upbm affinity estimate (log intensity, higher = more binding, comparable within an allelic series)"
same,binding signal,[10],"6.5 upbm affinity estimate (log intensity, higher = more binding, comparable within an allelic series)"
same,binding signal,[13],"6.54 upbm affinity estimate (log intensity, higher = more binding, comparable within an allelic series)"
same,binding signal,[16],"6.57 upbm affinity estimate (log intensity, higher = more binding, comparable within an allelic series)"
CACCCGGC,binding signal,[1],"6.47 upbm affinity estimate (log intensity, higher = more binding, comparable within an allelic series)"
same,binding signal,[5],"6.48 upbm affinity estimate (log intensity, higher = more binding, comparable within an allelic series)"
same,binding signal,[10],"6.53 upbm affinity estimate (log intensity, higher = more binding, comparable within an allelic series)"
same,binding signal,[13],"6.47 upbm affinity estimate (log intensity, higher = more binding, comparable within an allelic series)"
same,binding signal,[16],"6.3 upbm affinity estimate (log intensity, higher = more binding, comparable within an allelic series)"
CAATATCG,binding signal,[1],"7.31 upbm affinity estimate (log intensity, higher = more binding, comparable within an allelic series)"
same,binding signal,[5],"7.37 upbm affinity estimate (log intensity, higher = more binding, comparable within an allelic series)"
same,binding signal,[10],"7.14 upbm affinity estimate (log intensity, higher = more binding, comparable within an allelic series)"
same,binding signal,[13],"7.2 upbm affinity estimate (log intensity, higher = more binding, comparable within an allelic series)"
AACTCATA,binding signal,[1],"7.51 upbm affinity estimate (log intensity, higher = more binding, comparable within an allelic series)"
same,binding signal,[5],"7.49 upbm affinity estimate (log intensity, higher = more binding, comparable within an allelic series)"
same,binding signal,[10],"7.12 upbm affinity estimate (log intensity, higher = more binding, comparable within an allelic series)"
same,binding signal,[13],"7.23 upbm affinity estimate (log intensity, higher = more binding, comparable within an allelic series)"
ATTAGCGA,binding signal,[1],"9.89 upbm affinity estimate (log intensity, higher = more binding, comparable within an allelic series)"
same,binding signal,[5],"10.1 upbm affinity estimate (log intensity, higher = more binding, comparable within an allelic series)"
same,binding signal,[19],"10.2 upbm affinity estimate (log intensity, higher = more binding, comparable within an allelic series)"
same,binding signal,[11],"9.94 upbm affinity estimate (log intensity, higher = more binding, comparable within an allelic series)"
same,binding signal,[13],"8.88 upbm affinity estimate (log intensity, higher = more binding, comparable within an allelic series)"
same,binding signal,[20],"7.4 upbm affinity estimate (log intensity, higher = more binding, comparable within an allelic series)"
CGCCCAAG,binding signal,[1],"6.57 upbm affinity estimate (log intensity, higher = more binding, comparable within an allelic series)"
same,binding signal,[5],"6.59 upbm affinity estimate (log intensity, higher = more binding, comparable within an allelic series)"
same,binding signal,[10],"6.54 upbm affinity estimate (log intensity, higher = more binding, comparable within an allelic series)"
same,binding signal,[12],"7.8 upbm affinity estimate (log intensity, higher = more binding, comparable within an allelic series)"
same,binding signal,[13],"6.5 upbm affinity estimate (log intensity, higher = more binding, comparable within an allelic series)"
same,binding signal,[14],"7.74 upbm affinity estimate (log intensity, higher = more binding, comparable within an allelic series)"
same,binding signal,[16],"6.55 upbm affinity estimate (log intensity, higher = more binding, comparable within an allelic series)"
CCGGCCGA,binding signal,[1],"6.49 upbm affinity estimate (log intensity, higher = more binding, comparable within an allelic series)"
same,binding signal,[5],"6.45 upbm affinity estimate (log intensity, higher = more binding, comparable within an allelic series)"
same,binding signal,[19],"6.73 upbm affinity estimate (log intensity, higher = more binding, comparable within an allelic series)"
same,binding signal,[10],"6.51 upbm affinity estimate (log intensity, higher = more binding, comparable within an allelic series)"
same,binding signal,[11],"6.72 upbm affinity estimate (log intensity, higher = more binding, comparable within an allelic series)"
same,binding signal,[13],"6.49 upbm affinity estimate (log intensity, higher = more binding, comparable within an allelic series)"
same,binding signal,[20],"6.59 upbm affinity estimate (log intensity, higher = more binding, comparable within an allelic series)"
same,binding signal,[16],"6.54 upbm affinity estimate (log intensity, higher = more binding, comparable within an allelic series)"
AGCTTGCG,binding signal,[1],"6.46 upbm affinity estimate (log intensity, higher = more binding, comparable within an allelic series)"
same,binding signal,[5],"6.4 upbm affinity estimate (log intensity, higher = more binding, comparable within an allelic series)"
same,binding signal,[10],"6.39 upbm affinity estimate (log intensity, higher = more binding, comparable within an allelic series)"
same,binding signal,[13],"6.32 upbm affinity estimate (log intensity, higher = more binding, comparable within an allelic series)"
same,binding signal,[16],"6.52 upbm affinity estimate (log intensity, higher = more binding, comparable within an allelic series)"
